Assay [1] concerns the target Nuclear receptor ROR-gamma (Homo sapiens) (UniProt P51449). As to the kind of experiment: qHTS assay to identify small molecule antagonists of the retinoid-related orphan receptor gamma (ROR-gamma) signaling pathway (AID 1159521; note: nearly all actives have a fitted effect of over 50% in size; note: potency is the fitted concentration of half-maximal effect). An outline of the steps:
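Test compounds were applied to Tet-on RORγ CHO cells 2 h ahead of doxycycline hyclate (1 uM final). Luciferase reporter activity was quantified by luminescence after 16 h at 37 C and 5% CO2.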
(In general: In qHTS, concentration-response curves come from the screen itself.)

A short description of assay [2]: qHTS assay to identify small molecule agonists of the AP-1 signaling pathway (AID 1159526; calls by dose curve; note: potency is the fitted concentration of half-maximal effect).
The nature of assay [3]: qHTS assay to identify small molecule antagonists of the retinoid acid receptor (RAR) signaling pathway - cell viability counter screen (AID 1159551). Note: nearly all actives have a fitted effect of over 35% in size. The procedure, abridged:
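Cytotoxicity counter screen: ATP content quantified by CellTiter-Glo luminescence in C3RL4 cells treated 6 hr at 37 C with compound and retinol (1 uM final). Cells plated at 1,000/well and cultured overnight before dosing.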

A short description of assay [4]: qHTS assay to identify small molecule antagonists of the retinoic acid receptor (RAR) signaling pathway (AID 1159552; note: nearly all actives have a fitted effect of over 50% in size). An outline of the steps:
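Test chemicals and DMSO controls were pin-transferred onto C3RL4 cells a day after seeding; retinol (1 uM final) followed at once. Luminescent reporter output was quantified after 6 hr of co-incubation and 30 min with detection reagent.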

Assay [5] is described as follows: qHTS assay to identify small molecule agonists of the retinoic acid receptor (RAR) signaling pathway (AID 1159553). Note: potency is the fitted concentration of half-maximal effect. An outline of the steps:
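Luminescence was measured 30 min after luciferase reagent addition at room temperature. Before that, C3RL4 reporter cells (1,000 per well, plated overnight) were treated with compound for 6 hr at 37 C and 5% CO2.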

Assay [6] can be described thus: qHTS assay to identify small molecule antagonists of the estrogen related receptor (ERR) signaling pathway from Tox21 library - cell viability counter screen (AID 1224834). Note: nearly all actives have a fitted effect of over 30% in size. Note: potency is the fitted concentration of half-maximal effect. An outline of the steps:
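CellTiter-Fluor fluorescence, read after 30 min at 37 C, measures viability of ERR cells. Cells plated at 2,000/well and incubated 6 h before pin-tool compound addition, then exposed 17.5 hours at 37 C.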

Assay [7] deals with Luciferin 4-monooxygenase (Photinus pyralis) (UniProt P08659). The assay is described as follows: qHTS assay to identify small molecule inhibitors of firefly luciferase (AID 1224835). Note: nearly all actives have a fitted effect of over 25% in size. Note: potency is the fitted concentration of half-maximal effect. An outline of the steps: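 Quantitative HTS format; KM concentrations of both substrates. Purified P. pyralis FLuc activity quantified from luminescence images.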
Sequence of Luciferin 4-monooxygenase (Photinus pyralis) (P08659 whole entry, looked up): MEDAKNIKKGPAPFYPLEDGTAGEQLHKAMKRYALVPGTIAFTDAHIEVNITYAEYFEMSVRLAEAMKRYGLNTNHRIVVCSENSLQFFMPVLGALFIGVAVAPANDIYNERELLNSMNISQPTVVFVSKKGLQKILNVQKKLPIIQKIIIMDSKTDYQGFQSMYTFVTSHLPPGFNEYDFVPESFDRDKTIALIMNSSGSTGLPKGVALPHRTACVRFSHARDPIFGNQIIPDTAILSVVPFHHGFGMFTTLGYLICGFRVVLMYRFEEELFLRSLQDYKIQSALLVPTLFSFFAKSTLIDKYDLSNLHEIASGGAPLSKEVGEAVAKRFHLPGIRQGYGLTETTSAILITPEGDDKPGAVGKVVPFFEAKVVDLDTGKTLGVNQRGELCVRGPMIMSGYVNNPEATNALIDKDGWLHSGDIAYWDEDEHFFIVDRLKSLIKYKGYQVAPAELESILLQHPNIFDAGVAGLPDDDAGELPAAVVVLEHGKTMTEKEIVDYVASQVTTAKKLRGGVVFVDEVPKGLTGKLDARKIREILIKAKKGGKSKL
A short description of assay [8]: qHTS assay to identify small molecule agonists of the AP-1 signaling pathway - cell viability counter screen (AID 1159525; calls by dose curve; note: nearly all actives have a fitted effect of over 55% in size). An outline of the steps: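 Each titration point was normalised to DMSO and tetra n-octyl ammonium bromide controls. The read was Cell Titer Glo luminescence after 30 min at RT, following 5 h compound exposure of ME-180 AP-1-bla cells at 37 °C.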

Assay [9] addresses Retinoic acid receptor RXR-alpha (Homo sapiens) (UniProt P19793). As to the kind of experiment: qHTS assay to identify small molecule agonists of the RXR signaling pathway (AID 1159527; calls by dose curve; note: nearly all actives have a fitted effect of over 35% in size). The procedure, abridged:
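Using 9-cis retinoic acid as the reference agonist, chemicals were tested in HEK 293T cells […] for 16 hr; substrate loading lasted 2 hr at room temperature.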

Assay [10] in a line: qHTS assay to identify small molecule agonists of the RXR signaling pathway - cell viability counter screen (AID 1159529). Note: nearly all actives have a fitted effect of over 50% in size. Note: potency is the fitted concentration of half-maximal effect. An outline of the steps:
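Compounds dissolved in DMSO were pinned onto HEK 293T cells carrying a beta-lactamase reporter under RXR-alpha control and incubated 16 hr. Cytotoxicity was then quantified by CellTiter-Glo luminescence.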

Assay [11] is described as follows: qHTS assay to identify small molecule agonists of the constitutive androstane receptor (CAR) signaling pathway - cell viability counter screen (AID 1224836). Note: series mostly up to about 92 µM; nearly all actives have a fitted effect of over 45% in size. The procedure, abridged:
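23 h treatment, 37 C, 5% CO2. Cell line: HepG2 stably expressing hCAR with a CYP2B6-2.2kb construct. Co-treatment: PK11195, 0.75 uM final. Read-out: CellTiter-Fluor fluorescence intensity.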

A short description of assay [12]: qHTS assay to identify small molecule antagonists of the constitutive androstane receptor (CAR) signaling pathway - cell viability counter screen (AID 1224837). Note: series mostly up to about 92 µM; nearly all actives have a fitted effect of over 45% in size. The procedure, abridged:
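Cytotoxicity counter-screen: CellTiter-Fluor fluorescence after 23 h compound exposure (15-point qHTS) in double-stable HepG2-CYP2B6-hCAR cells, with 50 nM CITCO added.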

Assay [13] has as its target Nuclear receptor subfamily 1 group I member 3 (Homo sapiens) (UniProt Q14994). The assay is described as follows: qHTS assay to identify small molecule agonists of the constitutive androstane receptor (CAR) signaling pathway (AID 1224839). Note: nearly all actives have a fitted effect of over 15% in size. Note: potency is the fitted concentration of half-maximal effect. An outline of the steps: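 Compounds tested at 15 concentrations on HepG2 cells stably harbouring hCAR and CYP2B6-2.2kb reporter constructs, co-treated with PK11195 (0.75 uM final), 24 h at 37 C; luminescent reporter signal quantified.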

The nature of assay [14]: qHTS assay to identify small molecule antagonists of the estrogen related receptor (ERR) signaling pathway - cell viability counter screen (AID 1224818). Note: series mostly up to about 46 µM. The procedure, abridged: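 Cytotoxicity counter screen: fluorescence from CellTiter-Fluor, added after 17.5 h compound exposure at 37 C and read 30 min later. ERR cell line seeded at 2,000 cells/well, preincubated 6 h before dosing.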

A short description of assay [15]: qHTS assay to identify small molecule antagonists of the estrogen related receptor signaling pathway with the pleiotropic PPARgamma coactivator (PGC) cell viability counter screen (AID 1224822; note: series mostly up to about 46 µM). An outline of the steps: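 Viability counter-screen read by fluorescence intensity after 30 min with CellTiter-Fluor at 37 C; PGC/ERR reporter cells were exposed to compounds for 17.5 h at 37 C following a 6 h preincubation.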

In assay [16] the target is Nuclear receptor subfamily 1 group I member 3 (Homo sapiens) (UniProt Q14994). The assay is described as follows: qHTS assay to identify small molecule antagonists of the constitutive androstane receptor (CAR) signaling pathway (AID 1224838).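 Note: HepG2 cells stably expressing hCAR with CYP2B6 luciferase reporter stimulated by CITCO; nearly all actives have a fitted effect of over 40% in size.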 The procedure, abridged: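 Antagonism measured as luciferase signal (ONE-Glo, 30 min, room temperature) in CAR-stimulated cells: HepG2-CYP2B6-hCAR double-stable line exposed 24 hr at 37 C to compound in a 15-point series plus 50 nM CITCO.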
Sequence of Nuclear receptor subfamily 1 group I member 3 (Homo sapiens) (Q14994 whole entry, looked up): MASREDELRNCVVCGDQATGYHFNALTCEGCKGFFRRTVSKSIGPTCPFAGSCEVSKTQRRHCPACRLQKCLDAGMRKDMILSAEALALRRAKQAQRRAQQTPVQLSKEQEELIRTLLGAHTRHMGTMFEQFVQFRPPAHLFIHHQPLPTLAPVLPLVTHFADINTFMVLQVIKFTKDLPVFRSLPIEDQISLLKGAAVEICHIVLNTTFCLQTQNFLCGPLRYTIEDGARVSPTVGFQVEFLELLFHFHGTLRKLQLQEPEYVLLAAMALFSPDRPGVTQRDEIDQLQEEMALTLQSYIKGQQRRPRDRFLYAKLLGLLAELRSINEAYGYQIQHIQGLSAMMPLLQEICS

Each structure is given as a SMILES string. Records with an inconclusive call do not appear. Active and inactive are the calls of the source. Unless noted, calls come from the whole dose curve; as a rule, active = well fitted curve in the direction sought with a large enough effect in the repeat runs; inconclusive = weak or mixed curves; inactive = no such curve, though single readings can be large; an effect the other way counts as inactive or inconclusive.

Sequence of Retinoic acid receptor RXR-alpha (Homo sapiens) (P19793 whole entry, looked up): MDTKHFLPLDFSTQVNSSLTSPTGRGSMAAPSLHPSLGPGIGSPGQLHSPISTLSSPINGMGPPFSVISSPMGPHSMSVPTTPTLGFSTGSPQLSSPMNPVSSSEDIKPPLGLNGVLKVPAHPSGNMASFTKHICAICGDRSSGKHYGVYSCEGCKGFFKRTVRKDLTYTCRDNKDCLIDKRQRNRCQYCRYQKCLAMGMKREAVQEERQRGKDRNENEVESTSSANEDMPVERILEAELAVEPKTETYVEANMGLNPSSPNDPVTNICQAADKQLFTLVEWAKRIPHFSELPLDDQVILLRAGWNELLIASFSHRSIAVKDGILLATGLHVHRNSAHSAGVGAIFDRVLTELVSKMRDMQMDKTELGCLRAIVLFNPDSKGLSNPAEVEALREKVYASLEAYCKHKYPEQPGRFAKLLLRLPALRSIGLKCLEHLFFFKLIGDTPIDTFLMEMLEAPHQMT

As for `C[C@H]1O[C@@H](O[C@H]2CC[C@@]3(C)[C@H](CC[C@@H]4[C@@H]3C[C@@H](O)[C@]3(C)[C@@H](C5=CC(=O)OC5)CC[C@]43O)C2)C[C@H](O)[C@@H]1O[C@H]1C[C@H](O)[C@H](O[C@H]2C[C@H](O)[C@H](O[C@@H]3O[C@H](CO)[C@@H](O)[C@H](O)[C@H]3O)[C@@H](C)O2)[C@@H](C)O1`, the Potency entry in assay [1], in assay [2], in assay [3], in assay [4], in assay [5] and in assay [7] was “inactive” in each case. In addition, the Potency in assay [6] was 0.168 µM (active).
With `CC1CCC(C(C)(C)O)CC1` (stereo unspecified), the Potency entry in assay [8], in [2], in assay [9], in assay [10], in [3] and in assay [6] was “inactive” in each case. The Potency result in [7], in assay [11], in assay [12] and in [13] was “inactive” each time.
With `O=C(N[C@H](CO)[C@H](O)c1ccc([N+](=O)[O-])cc1)C(Cl)Cl`, the Potency entry in [1], in [2], in [9], in [10], in [3] and in [5] was “inactive” each time. For the same compound, the Potency result in [14], in assay [15], in assay [6], in assay [7], in assay [11] and in [12] was “inactive” each time.
As to `CCCCC/C=C\C=C\C(=O)OCC`, the Potency in [1] was 56.8 µM (active); in [10], 45.5 µM (active); in assay [6] it was 71.5 µM (active). Further, the Potency result in [3] and in assay [7] was “inactive” in each case.
In the case of `Oc1ccc2c(c1)CCC2`, the Potency entry in [8], in assay [2], in assay [9], in assay [10], in [3] and in [4] was “inactive” in each case. Further, the Potency result in [6], in assay [7], in [11] and in assay [12] was “inactive” each time.
As to `CCCCCCCC/C=C\CCCCCCCC(=O)N(CCO)CCO`, in [1], the Potency was 30.5 µM (active). The Potency result in [3], in [4] and in assay [7] was “inactive” each time.
As for `CC1=CC[C@@H](C(C)(C)O)CC1`, the Potency result in assay [8], in [2], in assay [9], in assay [10], in [3] and in assay [7] was “inactive” each time. Also, the Potency result in [11] and in assay [12] was “inactive” throughout.
On to `Cc1ccc2sc3cccc(C)c3c2c1`, for which the Potency entry in assay [8], in assay [2], in assay [9], in [3], in assay [6] and in assay [7] was “inactive” in each case. The Potency result in assay [11], in assay [12] and in assay [16] was “inactive” in each case. In addition, the Potency in [13] is 27.3 µM (active).
For the compound `CO[Si](OC)(c1ccccc1)c1ccccc1`, the Potency in assay [1] is 61.1 µM (active). The Potency result in [3], in assay [6], in assay [7], in [11], in assay [12] and in assay [13] was “inactive” each time.
Turning to `Cc1ccc2nc(-c3ccc(N)cc3)sc2c1S(=O)(=O)O`, the Potency result in assay [8], in [10], in assay [3], in [4], in assay [6] and in assay [11] was “inactive” in each case. Moreover, the Potency entry in [12] and in assay [16] was “inactive” each time. Moreover, the Potency in assay [2] was 21.5 µM (active); in assay [5] it was 0.426 µM (active); in [7], 1.39 µM (active); in assay [13], 9.54 µM (active).
As to `c1ccc(-c2nc3ccccc3[nH]2)cc1`, the Potency result in [8], in [2], in [9], in [10], in [4] and in [6] was “inactive” each time. Further, the Potency entry in assay [12] is “inactive”. The Potency in assay [7] was 5.64 µM (active).
Regarding `CC(C)c1ccc2sc3ccccc3c(=O)c2c1`, the Potency result in assay [8], in assay [2], in [6], in assay [11] and in assay [12] was “inactive” each time. The Potency in [7] was 1.59 µM (active).
Consider `Nc1ccc(Cl)c([N+](=O)[O-])c1`, for which the Potency entry in assay [8], in assay [9], in [10], in assay [3], in [4] and in assay [7] was “inactive” each time. For the same compound, the Potency result in assay [11] and in assay [12] was “inactive” in each case.
On to `[Cl][Sc]([Cl])[Cl]`, for which the Potency result in assay [8], in assay [2], in [10], in assay [3], in [6] and in [11] was “inactive” in each case. Moreover, the Potency entry in [12], in assay [16] and in assay [13] was “inactive” each time. Further, the Potency in assay [7] is 28.3 µM (active).
For `O=C1CCC(=O)N1`, the Potency entry in [8], in [2], in assay [10], in [3], in assay [6] and in assay [7] was “inactive” in each case. The Potency entry in assay [11] and in [12] was “inactive” throughout.
For `CCOC(=O)[C@H](O)[C@@H](O)C(=O)OCC`, the Potency entry in assay [8], in [2], in assay [10], in assay [3], in [4] and in [6] was “inactive” in each case. The Potency entry in assay [7], in assay [11], in [12] and in [13] was “inactive” each time.
With `Nc1c(Br)cc([N+](=O)[O-])cc1Br`, the Potency result in [8], in assay [2], in assay [10], in [3], in assay [4] and in [6] was “inactive” in each case. Also, the Potency entry in [7], in [11], in assay [12], in assay [16] and in assay [13] was “inactive” in each case.

(Values after PubChem BioAssay (Tox21).)
